Only some compounds are listed: those with a hit (about 5.7% of all), similar ones and a draw of the others.
hgDAF-12 ag = hgDAF-12 agonism, primary luciferase screen. HEK293 GAL4-hgDAF12 UAS-luciferase reporter, agonist luminescence; normalized to butyrate control. activation, % at 6.8 µM. 370,000 tested, 1.8% active. AID 687014;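 active means activation above a cutoff set at the mean of all screened compounds plus 3 SD, cut at about 10% in these data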;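 further: 0% = DMSO wells and 100% = sodium butyrate wells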
AHR act = activators of human aryl hydrocarbon receptor; 320,000 tested, 2.5% active; activation, % at 5 µM; AHR-responsive luciferase reporter cells, luminescence; AID 2796; in the data active means activation above about 47%;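 further: 0% = vehicle wells and 100% = reference agonist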
DAX1 inh-1 = inhibitors of DAX1 repression of SF-1 activated StAR promoter | HEK293T StAR-luciferase reporter, SF-1/DAX-1 repression relief | inhibition, % at 6.8 µM | 370,000 tested, 1.1% active;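 active means inhibition above the mean over all tested compounds plus 3 SD, cut at about 3.6% in these data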;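 further: 0% = DAX-1 cells with DMSO and 100% = cells lacking DAX-1 with DMSO; higher inhibition means more luminescence from relief of DAX-1 repression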
DAX1 inh-2 = NR0B1 (DAX1) inhibition; P51843; 340,000 tested, 0.99% active; HEK293 Gal4-DAX1 luciferase reporter, luminescence; inhibition, % at 6.75 µM;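 active means inhibition above the mean over all tested compounds plus 3 SD, cut at about 4.2% in these data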;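 further: 0% = DAX1-transfected cells with DMSO and 100% = empty-vector control cells with DMSO; inhibition shows as a rise in luminescence from relieved DAX1 repression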
Target sequence (P51843 207-470 limits assumed): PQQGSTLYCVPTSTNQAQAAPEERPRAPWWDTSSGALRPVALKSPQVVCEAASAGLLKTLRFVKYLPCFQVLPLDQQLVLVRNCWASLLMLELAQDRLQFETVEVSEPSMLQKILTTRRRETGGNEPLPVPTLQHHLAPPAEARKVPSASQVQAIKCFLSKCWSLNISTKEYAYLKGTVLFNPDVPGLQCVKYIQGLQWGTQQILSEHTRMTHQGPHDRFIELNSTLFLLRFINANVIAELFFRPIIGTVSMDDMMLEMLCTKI
ssDAF-12 act = S. stercoralis DAF-12 activation, primary screen; activation, % at 6.8 µM; HEK293 ssDAF-12/GRIP1 lit1-tk-luc reporter, luminescence; % of 3 µM dafachronic acid response; 370,000 tested, 1% active;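 active means activation above the mean over all tested compounds plus 3 SD, cut at about 0.9% in these data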;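 further: 0% = DMSO-only wells and 100% = 3 µM delta7-dafachronic acid wells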
hcDAF-12 act = H. contortus DAF-12 activation, primary screen | 370,000 tested, 1.4% active | HEK293 hcDAF-12 lit1-tk-luc reporter, luminescence; 0% DMSO, 100% Δ7-dafachronic acid | activation, % at 6.8 µM;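 active means activation above the mean of all tested compounds plus 3 SD, cut at about 5.5% in these data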;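 further: 100% = response to 3 µM Δ7-dafachronic acid high control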
AHR act cf = confirmation of human aryl hydrocarbon receptor activators | 2,300 tested, 87% active | activation, % at 9 µM | human cells, AHR-responsive luciferase reporter, luminescence | shares compounds with AHR act; in the data active means activation above about 49%;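 further: HepG2 hepatoma cells carrying a DRE-driven firefly luciferase reporter; 0% = vehicle wells and 100% = reference agonist wells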
PXR counter = counter-screen for AHR activators: human PXR activators. activation, % at 11.6 µM. 2,300 tested, 88% active. AID 434939. shares compounds with AHR act. cell-based PXR reporter, luciferase luminescence; in the data active means activation above about 11%;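 further: human hepatoma DPX-2 cells expressing full-length human PXR; 0% = DMSO and 100% = reference agonist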
Target sequence (O75469 whole entry, looked up): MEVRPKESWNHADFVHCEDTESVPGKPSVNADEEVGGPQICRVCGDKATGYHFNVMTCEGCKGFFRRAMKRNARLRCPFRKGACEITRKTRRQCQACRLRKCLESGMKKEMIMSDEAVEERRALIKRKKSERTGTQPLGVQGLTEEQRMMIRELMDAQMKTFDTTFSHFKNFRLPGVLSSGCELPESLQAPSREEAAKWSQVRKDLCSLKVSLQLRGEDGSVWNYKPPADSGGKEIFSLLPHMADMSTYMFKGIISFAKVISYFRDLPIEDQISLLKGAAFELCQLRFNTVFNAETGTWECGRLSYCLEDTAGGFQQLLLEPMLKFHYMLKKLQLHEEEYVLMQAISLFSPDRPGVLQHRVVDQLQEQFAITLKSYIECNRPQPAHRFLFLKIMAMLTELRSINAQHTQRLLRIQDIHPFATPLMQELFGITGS
Active calls of the source: *; . = no result shown.

SMILES	hgDAF-12 ag	AHR act	DAX1 inh-1	DAX1 inh-2	ssDAF-12 act	hcDAF-12 act	others
O=C(c1cccs1)N1C[C@@H](n2cc(C3CC3)nn2)[C@H](O)C[C@@H]1c1ccc(Cl)cc1	6.6	.	-0.9	1.2	-1.1	-1.3
Cc1cccc(/C=N/NC(=O)c2cccc(NC(=O)c3ccccc3)c2)n1	3.0	106.0*	0.1	-0.7	-1.1	1.7	AHR act cf=102.3*;PXR counter=27.9*
COc1cc2c(cc1NC(=O)COC(=O)CNC(=O)c1ccccc1)oc1ccccc12	6.8	46.4	2.0	1.7	-0.5	2.7
Cc1cc(N/N=C/c2cccc(Br)c2)nc2ccccc12	6.0	99.7*	0.6	0.1	-0.8	3.2	AHR act cf=97.2*;PXR counter=33.8*
Cc1cccc(NC(=S)N/N=C/c2ccc([N+](=O)[O-])s2)c1	-3.4	71.4*	-2.7	-0.6	-1.6	-1.1
CC(=O)Nc1ccc(S(=O)(=O)Nc2nc3ccccc3s2)cc1	3.0	11.1	-0.1	-0.8	-0.7	1.2
N#CCOc1ccccc1/C=C/c1nc2ccccc2c(=O)[nH]1	4.8	62.0*	0.5	-0.1	-1.1	0.5
O=C(NC(=S)Nc1ccc(F)c(Cl)c1)C1CC1	1.9	92.6*	0.1	2.1	-1.2	-2.0	AHR act cf=95.3*
CCOc1ccc(/C(O)=C2/C(=O)C(=O)N(CCN(CC)CC)C2c2cccs2)cc1 (centres undefined)	2.1	11.1	0.0	2.9	-0.3	0.6
O=c1c2ccccc2nc(SCc2nc3ccccc3s2)n1CCCO	8.1	88.6*	0.4	-0.3	0.2	3.7	AHR act cf=107.3*;PXR counter=51.9*
CC(C)CNS(=O)(=O)c1cc(C(=O)OCC(=O)c2ccc3c(c2)OCCO3)c(Cl)cc1Cl	-1.0	5.5	-0.8	-0.1	-1.5	-1.1
CCOc1ccc(C(=O)NCC(=O)N2CCN(C/C=C/c3ccccc3)CC2)cc1OCC	1.2	1.0	-2.5	-0.6	-1.0	-1.0
COc1ccc(/C=N/NC(=O)c2cccc(NC(=O)c3ccccc3)c2)c(C(=O)O)c1OC	4.8	112.9*	0.1	1.3	-1.1	2.7	AHR act cf=94.7*;PXR counter=12.6*
Fc1ccc(Br)cc1/C=N/N1CCN(c2ccccc2)CC1	1.6	120.2*	-0.6	-0.7	-0.8	2.2	AHR act cf=117.1*;PXR counter=17.8*
Clc1ccc(COc2ccccc2-c2ccnc3ncnn23)cc1	5.4	87.3*	1.9	-0.2	-1.0	5.1	AHR act cf=52.1*;PXR counter=65.2*
O=C(O)c1ccccc1NC(=S)NC(=O)c1sc2ccccc2c1Cl	-0.1	0.7	-0.2	3.2	-1.5	-0.6
CCN(CC)c1ccc(NC(=O)Cn2nnc(-c3cccc(OC)c3OC)n2)c(C)c1	-0.6	1.0	-0.1	1.3	-1.0	-1.7
O=C(/C=C/c1ccccc1[N+](=O)[O-])Nc1cccnc1	10.1	144.8*	1.4	1.0	-0.6	3.4	AHR act cf=83.1*;PXR counter=33.5*
COCCn1c(SCC(=O)Nc2cccc(NC(C)=O)c2)nc2c([nH]c3ccccc32)c1=O	-2.8	107.9*	-1.2	-0.7	-0.2	1.3	AHR act cf=90.8*;PXR counter=38.9*
COc1ccc(N(CC(=O)Nc2ccc(C(C)C)cc2)S(=O)(=O)c2c(C)noc2C)cc1	0.4	5.8	-0.2	0.0	-0.4	0.9
COCCN(CCOC)Cc1cc(=O)oc2ccccc12	-0.9	.	0.6	.	-1.0	2.2
Cc1ccc(/C=N/Nc2ccnc3cc(Cl)ccc23)c(C)c1	-2.5	87.1*	-0.6	-1.5	-1.2	-2.1	AHR act cf=15.8;PXR counter=15.8*
COc1c(F)cccc1C1=CC(=O)C[C@H](c2ccc3c(c2)OCO3)C1	-1.6	101.2*	0.5	1.7	-1.4	-1.0	AHR act cf=75.5*;PXR counter=65.9*
Cc1oc2ccccc2c1CC(=O)NCCCN(C)C	-0.6	2.7	0.0	.	-0.9	0.0
Cc1noc(C)c1C(=O)Nc1sc2c(c1C(N)=O)CCC2	2.9	26.5	-0.6	-1.0	-1.6	-2.7
SMILES	hgDAF-12 ag	AHR act	DAX1 inh-1	DAX1 inh-2	ssDAF-12 act	hcDAF-12 act	others
O=C(CSc1nnnn1Cc1ccccc1)Nc1ccc2c(c1)OCO2	0.3	102.5*	-0.7	0.2	-0.7	-1.3	AHR act cf=84.7*;PXR counter=94.4*
CCOc1ccccc1NC(=O)NCc1ccc2c(c1)OCO2	-0.4	97.4*	-1.2	0.9	-1.5	3.0	AHR act cf=73.9*;PXR counter=39.6*
Cc1cc(C2=NNC(=NC3CC3)SC2)c(C)n1Cc1ccco1	-20.5	-3.9	-4.1	-3.3	-3.6	-10.0
Cc1ccc2[nH]c(O)c(N=NC(=O)C(C)n3cnc4ccccc4c3=O)c2c1 (centres undefined)	-0.4	88.2*	-0.6	1.4	-0.7	1.1	AHR act cf=69.2*;PXR counter=45.8*
COC(=O)c1ccccc1NC(=O)c1onc(C)c1Cl	2.8	.	0.2	1.0	-0.6	0.3
COC(=O)c1ccc(CSc2nnc(C)s2)cc1	5.7	3.2	1.3	0.4	-0.5	0.7
COc1cc(-c2ccccc2)nc2ccccc12	1.3	47.6*	0.1	1.7	-1.2	-1.1
Cc1cc(C)cc(C(=O)NCc2ccc3c(c2)OCO3)c1	-3.1	105.7*	0.0	-0.6	-0.7	-1.0	AHR act cf=75.3*;PXR counter=51.6*
COc1cc(/C=N/OCC(=O)NC2CCCCC2C)ccc1OCc1ccc(Cl)cc1 (centres undefined)	11.4*	7.2	4.2*	2.7	-0.3	2.5
O=c1oc2ccccc2c(O)c1Cc1cc(Cl)c2cccnc2c1O	-0.2	0.8	-0.2	0.3	-0.8	-0.8
CC(/C=C/c1cccc([N+](=O)[O-])c1)=N/NC(=O)c1cccnc1	0.1	85.2*	-0.3	0.7	0.0	0.4	AHR act cf=77.1*
O=c1cc(-c2ccc3c(c2)OCO3)oc2ccccc12	3.1	104.4*	2.0	2.0	-1.0	5.0	AHR act cf=142.5*;PXR counter=79.1*
CSc1cccc(NC(=O)c2c(Cl)cnn2C)c1	0.4	8.5	-0.8	0.2	-1.6	0.8
O=C(Cc1nnc(NC(=O)c2ccccc2)s1)N/N=C/c1cccc(O)c1	0.6	9.3	0.2	0.0	-0.9	-1.2
Cn1ncc([N+](=O)[O-])c1C(=O)Nc1cccc(Cl)c1	-2.1	99.2*	-0.1	1.9	-1.4	-1.4	AHR act cf=107.3*;PXR counter=20.6*
Cc1ccc(-c2csc(NC(=O)c3c(C)noc3C)n2)s1	.	76.0*	.	-0.8	.	.
O=C(CCN1C(=O)C2C3C=CC(C3)C2C1=O)N1CC(=O)N(CCc2ccccc2)C(=O)C1 (centres undefined)	-0.3	1.6	0.1	0.4	-1.1	-0.5
COc1ccc(NS(=O)(=O)c2cc(NC(=O)c3ccc(=O)[nH]n3)ccc2C)cc1	5.1	1.2	-3.3	-1.3	-1.4	-0.8
COc1ccc(OC)c(/C=C2\NC(=O)NC2=O)c1	3.5	1.5	-0.6	-0.2	-1.2	-3.6
CCn1c(C)nc2cc(-c3nc4n(n3)Cc3ccccc3-4)ccc21	.	-7.3	.	-6.6	.	.
CCOc1cc(/C=N/NC(=O)Cc2ccc(C(F)(F)F)cc2[N+](=O)[O-])c(Br)cc1OC	-1.1	4.1	0.4	0.0	-1.0	-0.3
COc1ccc(-c2nc(-c3cccnc3)no2)cc1OC	1.7	-4.2	0.2	-0.5	-0.7	0.0
